Compound activity (PubChem)
In the library only some 3.1% were active in any assay of this set; here they are far more common.
PriA SSB inh = inhibitors of Klebsiella pneumoniae PriA binding to SSB C-terminal tail | AlphaScreen SSBct-PriA binding, biotinylated peptide | inhibition, % at 33 µM | 430,000 tested, 0.6% active; in the data active means inhibition mostly above about 37%, no sharp cut-off; inactive means mostly below about 20%;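 further: plate controls were negative control peptide for no effect and reference peptide for full effect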
Autofluor counter = flagged as autofluorescent in microsphere protease counterscreen; compound autofluorescence counterscreen, microsphere flow cytometry; active compounds read high; fluorescence intensity (concentration not given with the values); 360,000 tested, 3.1% active; AID 624483; in the data active means fluorescence intensity above about 16000; inconclusive means no clear call, values can overlap the other calls
Anthrax LF prot = inhibitors of Bacillus anthracis lethal factor protease. P15917. multiplex microsphere protease cleavage assay, LF. inhibition, % at 10 µM. 360,000 tested, 0.12% active; further: plate controls were buffer without enzyme for full effect and enzyme alone for no effect
BoNT A protease = BoNT A light chain protease inhibition; 360,000 tested, 0.17% active; inhibition, % at 10 µM; multiplex microsphere protease substrate cleavage, flow cytometry; further: plate controls were buffer without enzyme for full effect and enzyme alone for no effect
BoNT-F LC inh = BoNT F light chain protease inhibition; inhibition, % at 10 µM; AID 588497; 360,000 tested, 0.22% active; Multiplex microsphere protease cleavage assay, flow cytometry; in the data active means inhibition above about 35%, passing the limit was not always enough; inconclusive means no clear call, values can overlap the other calls; further: plate controls were buffer without enzyme for full effect and enzyme alone for no effect
Numbers without * were called inactive; ? = inconclusive; . = no result given. Unless noted, no stated cut-off is given here; in the data, active means inhibition above about 30%; inconclusive means no clear call, values can overlap the other calls; inactive means below that.

SMILES	PriA SSB inh	Autofluor counter	Anthrax LF prot	BoNT A protease	BoNT-F LC inh
Cc1ccc(C(=O)Nc2nc3ccccc3s2)s1	-13	22825*	-1	-1	-1
O=C(CSc1ncn[nH]1)Nc1ccccc1Sc1ccccc1	-9	23235*	-4	?	0
Cc1cc(C(=O)Nc2ccc(O)c(-c3nc4ccccc4s3)c2)on1	-6	.	.	.	.
N#Cc1nc(-c2ccccc2Cl)oc1N1CCOCC1	4	6699	-3	-1	-6
COc1ccc(CN2CCNCC2CCO)c(F)c1 (configuration not stated)	4	.	.	.	.
COC(=O)c1ccccc1NC(=O)Oc1ccc(C(C)C)cc1	-11	24059*	-3	-1	-4
CCn1c(Cc2ccccc2)nnc1SCC(=O)Nc1nc(C)cs1	-19	4448	0	0	5
C=CCNC(=O)NCC1CCN(c2ncccn2)CC1	-2	.	.	.	.
CCC(C)NS(=O)(=O)c1ccc(NC(=O)c2cc(-c3ccncc3)nc3ccccc23)cc1 (configuration not stated)	-8	.	.	.	.
COc1ccc(-c2nn(-c3ccccc3)cc2/C=C2/SC(=S)N(CCC(=O)O)C2=O)c(C)c1	20	2885	37*	0	-13
COc1ccc2oc(-c3csc(NC(=O)c4cccc(OC)c4OC)n3)cc2c1	-14	.	.	.	.
CC(C)=NNC(=S)NC(C)(C)C	43*	.	.	.	.
CCN1C(=O)/C(=C\N2CCN(c3ccc(F)cc3)CC2)SC1=S	0	16210*	-1	?	-2
COc1ccccc1N1CCN(S(=O)(=O)c2ccccc2)CC1	-10	19619*	-8	3	2
CN(C)CCCNC(=O)C[C@H]1C[C@H](C(=O)N2CCCCC2)[C@@]2(CCc3ccccc3)c3[nH]c4cc(-c5ccco5)ccc4c3CCN2C1=O	46*	3647	-7	0	-9
CCc1nnc(NC(=O)CSc2nnc(-c3ccco3)n2CC)s1	1	22759*	2	-2	0
O=C(Nc1ccc(Cc2ccncc2)cc1)c1cccc([N+](=O)[O-])c1	5	2678	2	1	-3
O=C(C(=CO)N=Nc1ccccc1)c1cccs1	-8	.	.	.	.
O=C(CCN1C(=O)COc2ccccc21)NCCN1CCOCC1	-12	9031	-4	-1	-1
COc1ccc(N2CCN(CCNC(=O)C(=O)Nc3cc(C)nc4ccccc34)CC2)cc1	-5	.	.	.	.
O=C(Nc1nc(-c2ccccc2)c(-c2ccccc2)s1)c1c(F)cccc1F	0	.	.	.	.
COc1cccc(C(=O)N=c2sc3ccc(C)c(C)c3n2C)c1	-4	.	.	.	.
CCn1c(COc2ccccc2C)nnc1SCC(=O)Nc1ccc2c(c1)OCCO2	-8	20676*	2	?	-2
CC(C)CNC(=O)CON=Cc1ccccc1Cl	-5	.	.	.	.
COc1cc2nc(C(=O)N3CCC[C@H](C)C3)cc(Nc3cc(C)cc(C)c3)c2cc1OC	-10	.	.	.	.
SMILES	PriA SSB inh	Autofluor counter	Anthrax LF prot	BoNT A protease	BoNT-F LC inh
CC(C)c1ccc(/C=C/c2[nH]c(=O)[nH]c(=O)c2[N+](=O)[O-])cc1	-23	3823	9	0	37*
Cc1ccc(S(=O)(=O)N2CCC(c3nnc(-c4ccsc4)o3)CC2)s1	-12	.	.	.	.
CCOC(=O)c1nn(-c2ccccc2)c(=O)cc1NC(=O)CC1CCCC1	-1	.	.	.	.
C=CCn1c(Cc2cccs2)nnc1SCC(=O)c1ccc2ccccc2c1	0	23327*	-1	?	0
O=C1N(Cc2cccc(Cl)c2)C[C@@H]2C[C@@H](c3cccc4cccnc34)N3CCC[C@@]123	-6	24208*	-10	2	1
O=C(Cn1nnc(-c2ccc(CN3CCOCC3)cc2)n1)Nc1nc(-c2ccccc2)cs1	12	21308*	-10	0	-1
CS(=O)(=O)Nc1ccc(N2CCCCC2)c(Cl)c1	3	23555*	0	0	-1
O=C(CSc1ccc(N2CCN(c3cccc(C(F)(F)F)c3)CC2)nn1)N1CCCCC1	-3	.	.	.	.
NC(=O)CSCc1cccc(Br)c1	-8	3688	-8	-2	-26
CCOC(=O)C(Cc1ccccc1)(NC(C)=O)C(=O)OCC	0	4348	-4	0	2
CCOc1ccc(-c2n[nH]c(=S)o2)cc1	3	3472	5	0	-7
CCC(=NO)c1ccc(OC)c(OC)c1	-7	.	.	.	.
Cc1cc(C(F)F)n2nc(C(=O)Nc3cccnc3Cl)nc2n1	-7	2842	1	0	7
O=C(CCc1ccc(Cl)c(C(F)(F)F)c1)N1CCc2ncncc2C1	0	.	.	.	.
O=C1NC(=S)NC(=O)C1=Cc1cccs1	-4	.	.	.	.
O=C(Nc1cccc(-c2nc3ccccc3s2)c1)C1CC1	2	.	.	.	.
CCNC(=O)c1cn(-c2ccc(SCC(=O)Nc3ccccc3C(F)(F)F)nn2)cn1	18	.	.	.	.
O=C(O)CSc1nnc2[nH]c(=O)c3c(n12)CCCC3	-15	.	.	.	.
O=C(C(Cl)Cl)N1c2ccccc2OCC1c1ccccc1 (configuration not stated)	-19	22852*	-1	?	-3
O=C(NCCC1CCCCC1)N1CCN(c2ccccc2)CC1	-20	.	.	.	.
Cc1cc(=O)[nH]c(NN=Cc2c(O)n(-c3ccccc3)c(=O)c3ccccc23)n1	85*	.	.	.	.
COc1ccc(C(=O)Nn2c(C3CCC3)nc3ccccc3c2=O)c(OC)c1	-8	18494*	-8	4	7
COc1ccc(C(=O)CSc2nnc(-c3ccc(S(=O)(=O)N4CCOCC4)cc3)o2)cc1	-14	20449*	-1	-3	-4
NC(Cc1ccc([N+](=O)[O-])cc1)=NOC(=O)c1ccc(Br)o1	3	.	.	.	.
O=C(COc1ccccc1)Nc1nnc(-c2ccc(F)cc2)s1	2	.	.	.	.
SMILES	PriA SSB inh	Autofluor counter	Anthrax LF prot	BoNT A protease	BoNT-F LC inh
O=C(NCCCN1CCOCC1)C(C(=O)c1ccccc1)n1ccccc1=O (configuration not stated)	-9	22755*	-1	1	1
COC(=O)c1ccccc1C(=O)N1CCC(S(=O)(=O)c2ccc(Cl)cc2)C1 (configuration not stated)	-7	.	.	.	.
CCOc1ccc(NC(=S)NN(C)C(=S)Nc2ccc(OCC)cc2)cc1	40*	2425	-4	-1	-8
Cc1cc2c(c(=O)n1Cc1ccccc1)C(c1cccs1)C(C#N)=C(N)O2 (configuration not stated)	-1	.	.	.	.
O=C(Nc1ccccc1)ON=Cc1ccncc1	-2	.	.	.	.
O=C(NCc1ccncc1)c1ccc(Br)cc1	-6	22240*	-1	1	1
Cc1ccc(S(=O)(=O)NC[C@H]2CCCN2c2ccccc2)s1	34*	.	.	.	.
COc1ccc2oc(C(=O)OC(C)C(=O)N(C)c3ccccc3)c(C)c2c1 (configuration not stated)	-3	5191	?	-5	?
Cc1ccc(-c2nnc(Nc3ccc(C)c(C)c3)[nH]c2=O)cc1	3	.	.	.	.
O=C(CCN1CCN(CCO)CC1)Nc1ccc(OCc2ccccc2)cc1	-12	19226*	3	2	2
Cc1nc(N)sc1-c1csc(N(C)c2ccc(O)cc2)n1	12	23793*	-1	0	-6
CC1CCN(CCCNC(=O)c2ccc(N3CCCC3=O)cc2)CC1	-5	5257	-1	1	1
Cc1ccc(C(=O)NNC(=O)c2ccc(SCC3CCCO3)c([N+](=O)[O-])c2)cc1 (configuration not stated)	-2	10655	0	0	2
